The sample as a whole holds a higher share of hits than the screen did.
KDM5B inhibitor – Primary screen for KDM5B Histone Demethylases FDH-coupled qHTS; Potency, µM (highest dose often 57.7 µM), actives largely listed as inhibitors; KDM5B demethylase, FDH-coupled NADH fluorescence (FDH is formaldehyde dehydrogenase); 220,000 compounds, 2.6% hits; Lysine-specific demethylase 5B (Homo sapiens), Q9UGL1; AID 1347165, 2019; active means well fitted inhibition curve with a large enough effect; further: 0% is about no effect; nearly all actives have a fitted effect of over 70% in size
Target sequence (Q9UGL1 whole entry, looked up): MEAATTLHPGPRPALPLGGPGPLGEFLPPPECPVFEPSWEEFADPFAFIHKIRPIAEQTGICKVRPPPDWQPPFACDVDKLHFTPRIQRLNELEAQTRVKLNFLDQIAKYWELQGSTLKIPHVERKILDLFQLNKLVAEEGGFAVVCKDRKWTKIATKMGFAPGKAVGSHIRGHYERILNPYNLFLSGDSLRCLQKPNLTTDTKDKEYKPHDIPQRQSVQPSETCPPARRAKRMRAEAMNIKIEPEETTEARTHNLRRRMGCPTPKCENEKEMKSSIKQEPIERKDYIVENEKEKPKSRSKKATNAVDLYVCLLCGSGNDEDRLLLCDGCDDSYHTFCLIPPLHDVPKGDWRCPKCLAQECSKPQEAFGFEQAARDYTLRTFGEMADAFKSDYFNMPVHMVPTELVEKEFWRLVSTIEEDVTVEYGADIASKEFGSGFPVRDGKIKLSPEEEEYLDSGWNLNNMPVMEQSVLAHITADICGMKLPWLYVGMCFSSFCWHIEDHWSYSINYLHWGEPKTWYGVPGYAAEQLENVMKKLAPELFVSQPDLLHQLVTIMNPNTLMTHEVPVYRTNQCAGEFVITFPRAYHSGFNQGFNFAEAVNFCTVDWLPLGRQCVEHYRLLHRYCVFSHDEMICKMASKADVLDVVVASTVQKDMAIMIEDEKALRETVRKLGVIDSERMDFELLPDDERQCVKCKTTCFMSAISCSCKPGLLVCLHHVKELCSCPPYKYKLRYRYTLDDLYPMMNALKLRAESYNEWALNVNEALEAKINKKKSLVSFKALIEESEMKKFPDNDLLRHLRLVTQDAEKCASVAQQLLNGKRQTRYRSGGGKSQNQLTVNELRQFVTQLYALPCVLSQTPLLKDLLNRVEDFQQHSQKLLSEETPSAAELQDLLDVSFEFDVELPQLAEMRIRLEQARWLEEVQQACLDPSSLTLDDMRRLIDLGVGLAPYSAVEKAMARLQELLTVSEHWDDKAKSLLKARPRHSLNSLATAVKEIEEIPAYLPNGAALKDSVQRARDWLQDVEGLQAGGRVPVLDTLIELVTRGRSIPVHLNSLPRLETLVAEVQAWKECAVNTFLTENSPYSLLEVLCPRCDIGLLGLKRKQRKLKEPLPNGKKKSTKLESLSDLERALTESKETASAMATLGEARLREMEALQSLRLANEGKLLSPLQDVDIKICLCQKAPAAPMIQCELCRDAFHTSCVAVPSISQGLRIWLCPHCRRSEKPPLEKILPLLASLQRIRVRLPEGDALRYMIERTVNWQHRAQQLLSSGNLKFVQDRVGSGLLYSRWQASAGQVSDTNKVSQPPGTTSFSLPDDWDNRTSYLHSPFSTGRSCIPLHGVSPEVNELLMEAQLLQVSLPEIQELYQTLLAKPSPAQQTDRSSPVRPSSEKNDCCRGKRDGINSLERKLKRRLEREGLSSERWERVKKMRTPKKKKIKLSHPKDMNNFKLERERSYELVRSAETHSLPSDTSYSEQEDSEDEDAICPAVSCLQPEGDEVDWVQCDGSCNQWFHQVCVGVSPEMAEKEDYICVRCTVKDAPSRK
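Measured: NADH fluorescence change, 30 min, RT. System: KDM5BΔAP 200 nM final, H3K4me3 peptide, α-KG, Fe(II), ascorbate, NAD⁺ plus FDH, pH 7.5 HEPES. Compounds: titrated, 10 min pre-incubation with enzyme.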
* hit, by the source's call; i = inactive. Potency means the concentration at half of the fitted maximal effect.

SMILES	KDM5B inhibitor
O=C1CC(c2ccccc2)N(C(=O)CNC(=O)c2ccoc2)CCCCCCN1 (centres undefined)	i
CC(NC(=O)COc1ccccc1)C(=O)N1CCN(c2ccccn2)CC1 (centres undefined)	22µM*
O=C(NCCCN1CCCC1)c1ccncc1	i
Cc1ccc(-n2nc(C)c3c(C)c(CCC(=O)NCc4cccc(Cl)c4)c(C)nc32)cc1C	i
COc1ccc(/C=C/C(=O)Oc2cccc(C)c2)cc1	i
Cc1cccc(OCCN)c1C	i
CCCn1c(N2CCN(CCc3ccccc3)CC2)nc2c1c(=O)[nH]c(=O)n2C	i
O=C1NC2(CCCN(Cc3ccc(C(F)(F)F)cc3)C2)COc2ccccc21 (centres undefined)	25µM*
N#CC1CCN(C(=O)c2nc(-c3cc(Cl)cc(Cl)c3)c3ccccn23)CC1	i
Cc1ccc(S(=O)(=O)N(CC(=O)NCCSc2ccc(Cl)cc2)c2cccc(Cl)c2)cc1	i
O=C(CCC1CCCC1)Nc1nc(-c2ccc(F)cc2)cs1	i
COc1cc(C(=O)Nc2ccc(Cl)c(-c3nc4ncccc4o3)c2)cc(OC)c1OC	i
COCC1CN(C)CC12CCN(Cc1cc(C)nn1C)CC2 (centres undefined)	i
O=C(C1CCc2ncc(-c3ccc(F)cc3)n2C1)N1CCCC1 (centres undefined)	i
O=C(Cc1c[nH]c2ncc(-c3cccnc3)cc12)NC1CCOCC1	i
COCC(=O)N1CCC(Oc2cnc3c(ccn3-c3cncnc3)c2)CC1	i
CSCC(=O)N[C@@H]1CN(Cc2cccnc2)C[C@H]1CN(C)C	i
COc1ccccc1-c1cc(C(=O)NCc2cccnc2)c2c(c1)N(C)CCO2	40µM*
Cc1nc2cc(NS(=O)(=O)c3c(C)c(C)c(C)c(C)c3C)ccc2o1	i
CC(=O)N1CCc2cc(S(=O)(=O)NC(CC(C)C)C(=O)NCCc3ccc(C)cc3)ccc21 (centres undefined)	i
CN(C)c1cc(=O)c2ccnc(-c3ccc(F)c(Cl)c3)c2o1	35µM*
CC(C)Oc1cccc2c1c(NC(=O)c1ccn(C)n1)nn2Cc1ccccc1	25µM*
O=C(COC(=O)COc1ccccc1F)Nc1ccc(Cl)cn1	i
CC(C)CC(=O)NCCc1ccccn1	i
CC(C)(C)c1ccc(C(=O)Nc2nc3c(s2)C[C@@H]2[C@](C)(CO)[C@H](O)CC[C@@]2(C)[C@@H]3CC(=O)NCc2ccco2)cc1	18µM*
SMILES	KDM5B inhibitor
Cc1cc(C)c2c(-n3cccc3)c(C(=O)NCC(C)c3ccccc3)sc2n1 (centres undefined)	i
N#Cc1cccnc1N1CCN(Cc2ccc(F)c(F)c2)C(CCO)C1 (centres undefined)	13µM*
O=C(CCc1c[nH]c2ccccc12)NCC(=O)N1CCCCCCNC(=O)CC1c1ccccc1 (centres undefined)	i
CCn1cc(C2N3CC4(CC)CN2CC(CC)(C3)C4=O)c2ccccc21 (centres undefined)	i
Cc1noc(-c2ccc3c(c2)OCO3)c1C(=O)NCc1ccccc1	28µM*
OC[C@@H]1CN(Cc2ccc(F)cc2)C[C@H]1c1nc(-c2ccncc2)no1	i
Cc1cccc(S(=O)(=O)N2C[C@H](c3nc(-c4cccnc4)no3)[C@@H](C)C2)c1	i
Cc1ccc(CNC(=O)CCNS(=O)(=O)c2ccc3c(c2)CCCC(=O)N3)cc1	i
Cc1nc(CS(=O)(=O)c2ccccn2)sc1C(=O)NNC(=O)c1c(F)cccc1Cl	i
Cc1ccc(N2CC(O)=C(c3nc4ccccc4s3)C2=N)cc1O	i
COc1ccc(Cl)cc1C(=O)N1C[C@@H](CO)[C@H](c2ccncc2)C1	i
COc1cccc(Cc2nc3ccccc3nc2SCC(=O)N2CCc3ccccc32)c1	i
CN(C)S(=O)(=O)c1ccc(NC(=O)CN2CCCC2c2ccc3c(c2)OCCCO3)cc1 (centres undefined)	i
O=C(NCCCN1CCOCC1)c1ccc2c(c1)N(S(=O)(=O)c1ccccc1F)CC2	i
O=C(N1c2ccccc2CC1c1noc(C2CCOCC2)n1)C1(c2ccccc2)CC1 (centres undefined)	i
O=C(c1ccoc1)N1CCC2(CCCN(Cc3ccc(F)c(F)c3)C2)C1 (centres undefined)	i
CCC(C(=O)Nc1ccc2c(c1)OCCO2)n1nc(-c2cc(C)ccc2C)ccc1=O (centres undefined)	i
CCNC(=O)c1cccnc1OC1CCN(C(=O)CC)C1 (centres undefined)	i
CCNC(=O)O[C@@H]1CO[C@H]2[C@@H]1OC[C@@H]2NC(=S)Nc1ccccc1	i
Cn1cc(C(=O)O)c(-c2ccc3c(c2)OCCCO3)n1	i
Cc1onc(-c2ccc(Cl)cc2Cl)c1C(=O)/C=C/N(C)C	i
Cc1cc(C)c(CNC(=O)c2cc(-c3cnn(C)c3C)cc3c2OCCN3C)c(=O)[nH]1	32µM*
Cc1cc(C)c2oc(C(=O)NCC(c3ccc(C)o3)N(C)C)cc(=O)c2c1 (centres undefined)	i
O=c1c(Oc2ccccc2)coc2cc(OCc3ccc(Cl)cc3)ccc12	i
CCOC(=O)C(=O)Cc1nc2ccccc2s1	i
SMILES	KDM5B inhibitor
CCCN(C(=O)c1cc(S(=O)(=O)N2CCc3ccccc32)cn1C)c1ccc(OCC)cc1	i
CCCNC(=O)C(NC(=O)c1ccccc1C)C1CCN(C(=O)c2ccco2)CC1 (centres undefined)	i
COc1ccc(-c2ccc3nnc(CNC(=O)C(C)Oc4cccc(Cl)c4)n3n2)cc1 (centres undefined)	28µM*
CCN1C(=O)COc2ccc(-c3csc(NC(=O)c4ccco4)n3)cc21	i
CCOC(=O)[C@]12CCCCC/C=C\1N(Cc1ccc(OC)cc1)C(=O)[C@H]2CC(=O)N1CCCCC1	i
Cc1ccccc1C(=O)NC1CCN(c2cc(-c3cccs3)[nH]n2)C1 (centres undefined)	13µM*
CC(C)(C)OC(=O)N1CCC(NC(=O)c2nc(-c3ccccc3)c3ccccn23)CC1	79µM*
Cc1ccc(NC(=O)Cn2ccn3nc(-c4ccccc4)c(CO)c3c2=O)c(C)c1	32µM*
O=C(CSc1ncc(-c2ccc(F)cc2)o1)NCc1ccccc1	i
Cc1cccc(OCCc2noc(C3CN(C(=O)Cn4ccnc4)C3)n2)c1	i
CCN(CC(=O)Nc1ccc2c(c1)OCCO2)Cc1cc(=O)oc2c(C)c(C)ccc12	i
CN(C)c1ncc(C(=O)NCc2ccc(Cl)cc2)cn1	i
Cc1cccc(C(=O)Nc2cccc(-c3ccc4nncn4n3)c2)c1	i
CCCN1Cc2cccc(C(=O)Nc3c(Cl)cccc3Cl)c2C1=O	i
Cc1ccc(C)c(Cn2c(N3CCC(C(=O)N4CCC5(CC4)OCCO5)CC3)nc3ccccc32)c1	i
O=C(NCc1ccccc1)c1ccc2c(c1)N(Cc1ccccc1F)C(=O)c1ccccc1S2=O (centres undefined)	i
COc1ccc(N2CCN(C(=O)c3cccn4c(=O)c5ccc(Cl)cc5nc34)CC2)cc1	i
Cc1ccc(CNC(=O)c2ccccn2)s1	i
CC(C)(C)S(=O)(=O)/C(C#N)=C/Nc1ccccn1	i
Cc1noc(C)c1-c1cc2c(cc(C)n2C)c(N2CCN(c3ccccn3)CC2)n1	32µM*
OCC1CN(c2ncccn2)CC12CCN(Cc1ccsc1)CC2 (centres undefined)	32µM*
Cc1cc(C)n2nc(C(=O)N3CCC4(CC3)C(=O)Nc3ccccc34)cc2n1	28µM*
O=C(NC1CCN(c2cc(-c3ccccc3)[nH]n2)C1)c1ccccc1Cl (centres undefined)	i
Cc1cc(C(=O)NCc2ccccn2)sc1C	i
O=C(C1CCCC1)N1CCC2(CCCN(Cc3cccc(F)c3F)C2)C1 (centres undefined)	i
O=C(NCCN1CCCC1)c1cc2cn(C3CC3)cc2s1	10µM*
Cc1nc(CSc2ccccc2C(=O)N2CC=C(c3ccccc3)CC2)no1	i

Screening data from PubChem.
